# Bioassay records: PubChem BioAssay, National Center for Advancing Translational Sciences (NCATS)
# Pol kappa inh-1 = qHTS for Inhibitors of Polymerase Kappa; DNA polymerase kappa (Homo sapiens), Q9UBT6; purified Pol kappa, fluorescent DNA synthesis assay, 10 min; Potency, µM (series often up to 107 µM), hits mostly inhibitors; actives 0.53% (n = 400,000); AID 588579, 2011
#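 50 nM final substrate added after 15 min RT preincubation of 10 nM Pol kappa with compound; fluorescence read at 0 and 10 min.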
# Pol beta inh = qHTS Assay for Inhibitors of DNA Polymerase Beta; P06746; Pol beta primer extension/strand displacement, fluorescence kinetic; Potency, µM (series often up to 114 µM), usual class: inhibitors; actives 1.3% (n = 340,000); AID 485314, 2010
#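 Kinetic readout of DNA synthesis with strand displacement by Pol beta. Compound and 10 nM enzyme sit 15 min at room temperature; 50 nM substrate starts the reaction, read immediately and at 10 min.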
# POLI inh = qHTS for Inhibitors of Polymerase Iota | DNA polymerase iota (Homo sapiens), Q9UNA4 | Pol iota fluorescent replication assay, 10 min | Potency, µM (doses to about 115 µM), most hits filed as inhibitors | actives 1% (n = 390,000)
# Target sequence (Q9UNA4 whole entry, looked up): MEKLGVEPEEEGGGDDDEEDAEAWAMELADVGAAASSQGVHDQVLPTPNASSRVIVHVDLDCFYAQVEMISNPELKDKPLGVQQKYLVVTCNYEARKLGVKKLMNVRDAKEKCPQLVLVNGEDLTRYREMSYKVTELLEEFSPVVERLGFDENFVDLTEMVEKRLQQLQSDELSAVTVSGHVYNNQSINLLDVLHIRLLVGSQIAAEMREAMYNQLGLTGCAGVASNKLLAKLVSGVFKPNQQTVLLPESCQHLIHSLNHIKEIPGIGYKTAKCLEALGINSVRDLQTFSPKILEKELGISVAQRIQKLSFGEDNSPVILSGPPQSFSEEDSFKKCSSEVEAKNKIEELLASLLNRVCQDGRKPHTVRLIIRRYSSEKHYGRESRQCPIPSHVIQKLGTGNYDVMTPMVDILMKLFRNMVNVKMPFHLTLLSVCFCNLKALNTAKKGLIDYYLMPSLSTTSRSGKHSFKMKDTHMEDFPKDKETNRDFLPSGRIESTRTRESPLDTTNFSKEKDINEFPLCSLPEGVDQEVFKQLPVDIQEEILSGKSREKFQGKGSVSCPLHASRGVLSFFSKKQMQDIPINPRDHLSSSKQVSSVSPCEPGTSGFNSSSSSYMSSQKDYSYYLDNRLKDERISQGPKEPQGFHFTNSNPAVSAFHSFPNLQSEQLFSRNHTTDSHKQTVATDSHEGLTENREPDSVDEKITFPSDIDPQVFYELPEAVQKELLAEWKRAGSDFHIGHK
#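 Pol iota at 10 nM preincubated 15 min with compounds at room temperature; reaction started with fluorescent substrate, 50 nM final. Fluorescence read kinetically at 0 and 10 min; buffer-only wells as negative control.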
# FEN1 inh-1 = qHTS Assay for the Inhibitors of Human Flap endonuclease 1 (FEN1); P39748; Recombinant FEN1 flap cleavage, fluorescence, 15 min; Potency, µM (titrated, usually from 114 µM), hits mostly inhibitors; actives 0.35% (n = 390,000); note: nearly all actives have a fitted effect of over 65% in size
#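 Enzyme 10 nM, 15 min RT preincubation with compound; start with substrate 50 nM final; reads at 0 and 15 min; qHTS titration, four-parameter Hill fit.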
# Pol eta inh-1 = qHTS for Inhibitors of Polymerase Eta; DNA polymerase eta (Homo sapiens), Q9Y253; recombinant Pol eta, fluorescent DNA replication assay; Potency, µM (doses to about 114 µM), hits mostly inhibitors; actives 1.2% (n = 390,000)
#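 Fluorescent replication assay: 50 nM final substrate added after a 15 min room-temperature compound preincubation with 10 nM enzyme. Signal taken at 0 min and again at 10 min.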
# WRN helicase inh-1 = qHTS for Inhibitors of WRN Helicase; AID 651768, 2012; Bifunctional 3'-5' exonuclease/ATP-dependent helicase WRN (Homo sapiens), Q14191; Potency, µM (top dose mostly 114 µM), most hits filed as inhibitors; WRN helicase unwinding, fluorescent forked duplex, kinetic; actives 0.46% (n = 360,000); note: nearly all actives have a fitted effect of over 55% in size
#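 WRN at 20 nM final was preincubated with compound for 15 min at room temperature; reaction started with 100 nM forked duplex oligonucleotide carrying fluorophore and quencher plus 2 mM ATP (final). Unwinding followed kinetically by red fluorescence (ex 525/em 598 nm).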
# TbPGK inh = qHTS for inhibitors of Phosphogylcerate Kinase: Hit Validation Screen; TbPGK coupled GAPDH assay, Kinase-Glo luminescence; Potency, µM (series often up to 57.5 µM), actives largely listed as inhibitors; AID 686980, 2013; actives 79% (n = 500); shares compounds with Pol kappa inh-1; note: nearly all actives have a fitted effect of over 65% in size
# Pol iota confirm = qHTS for Inhibitors of Polymerase Iota: Confirmatory Assay for Cherry-picked Compounds | shares compounds with Pol kappa inh-1 | Pol iota primer extension, TAMRA/BHQ fluorescence | Potency, µM, hits mostly inhibitors | actives 77% (n = 1,500)
# Pol kappa inh-2 = qHTS for Inhibitors of Polymerase Kappa: Confirmatory Assay for Cherry-picked Compounds | shares compounds with Pol eta inh-1 | purified Pol-kappa, fluorescent strand-displacement substrate | Potency, µM, usual class: inhibitors | actives 76% (n = 920)
# Pol eta inh-2 = qHTS for Inhibitors of Polymerase Eta: Confirmatory Assay for Cherry-picked Compounds; AID 720502, 2013; shares compounds with Pol eta inh-1; actives 64% (n = 2,600); Potency, µM, most hits filed as inhibitors; Pol eta primer extension, TAMRA/BHQ fluorescence, 10 min
# FEN1 inh-2 = qHTS Assay for the Inhibitors of FEN1: Confirmatory Assay for Cherry-picked Compounds; shares compounds with FEN1 inh-1; FEN1 flap cleavage, TAMRA/BHQ2 fluorogenic DNA substrate; Potency, µM, actives largely listed as inhibitors; actives 79% (n = 880); AID 720498, 2013; note: nearly all actives have a fitted effect of over 60% in size
# WRN helicase inh-2 = qHTS for Inhibitors of WRN Helicase: Confirmatory Assay for Cherry-picked Compounds; actives 63% (n = 610); WRN helicase DNA unwinding, fluorescence kinetic; Potency, µM (top dose mostly 57.1 µM), usual class: inhibitors; shares compounds with WRN helicase inh-1; AID 720497, 2013; note: nearly all actives have a fitted effect of over 65% in size
# TO DNA binding = qHTS for Inhibitors of WRN Helicase: Thiazole Orange DNA Binding Counterscreen. Potency, µM (titrated, usually from 57.1 µM), actives largely listed as inhibitors. shares compounds with WRN helicase inh-1. thiazole orange DNA binding displacement, fluorescence. actives 10% (n = 610);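 note: drop in dye fluorescence marks compound binding to DNA; nearly all actives have a fitted effect of over 60% in size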
# BLM helicase inh = qHTS for Inhibitors of WRN Helicase: BLM Helicase Counterscreen for WRN Inhibitors; actives 60% (n = 610); Recombinant BLM helicase DNA unwinding, red fluorescence; AID 720503, 2013; Potency, µM (top dose mostly 57.1 µM), most hits filed as inhibitors; shares compounds with WRN helicase inh-1; note: nearly all actives have a fitted effect of over 60% in size
# Hits are given with their value; . = inactive; ? = inconclusive; / = no result given; [ ] = another dose, or the depositor's remark. The list is not random: actives were taken first. Their share in the collection is about 2.4%. Calls come from the whole dose curve; as a rule, active = well fitted curve in the direction sought with a large enough effect; inconclusive = small, poorly fitted or top-dose-only effect, or another doubt; inactive = no such curve, though single readings can be large; an effect the other way counts as inactive or inconclusive.
SMILES,Pol kappa inh-1,Pol beta inh,POLI inh,FEN1 inh-1,Pol eta inh-1,WRN helicase inh-1,Pol iota confirm,Pol kappa inh-2,Pol eta inh-2,FEN1 inh-2,WRN helicase inh-2,TO DNA binding,BLM helicase inh,others
CC(C)Oc1ccc(CNC(=O)c2ccc3nc(Cc4ccccc4)oc3c2)cc1,.,.,.,.,.,/,/,/,/,/,/,/,/,
COc1ccc(NS(=O)(=O)c2ccc3c(c2)[C@H]2C=CC[C@H]2[C@@H](c2ccc(C(=O)O)cc2)N3)cc1,10µM,20µM,?,20µM,2.82µM,39.8µM,23.8,2.38,9.53,37.9,21.5µM,.,27.1µM,TbPGK inh=18.3µM
COc1cc(NS(=O)(=O)c2ccc(NC(=S)NC(=O)/C=C/c3ccco3)cc2)ncn1,7.1µM,18µM,?,13µM,2.2µM,14µM,17,/,4.3,60,15µM,.,15µM,TbPGK inh=4.6µM
Cc1cc(C)c2nc(-c3ccccn3)cc(C(=O)Nc3ccc(S(=O)(=O)Nc4onc(C)c4C)cc3)c2c1,?,?,8.91µM,?,8.91µM,39.8µM,21.2,/,8.49,/,15.2µM,?,6.81µM,
Cc1cc(C)n(Cc2ccc(C(=O)N/N=C/c3ccc(-c4ccc([N+](=O)[O-])cc4)o3)o2)n1,25µM,2µM,10µM,56µM,6.3µM,32µM,17,/,43,76,/,/,/,
CCc1cc(=O)oc2cc(C)c(CN3CCCC3)c(O)c12,8.9µM,7.9µM,3.2µM,25µM,22µM,32µM,?,24,30,/,15µM,24µM,3.8µM,
O=C1NN(c2ccccc2)C(=O)/C1=C/c1ccc(-c2ccc(Cl)c(C(=O)O)c2)o1,?,13µM,?,?,7.1µM,35µM,42,/,30,/,19µM,.,?,
O=C(/C=C/c1ccc([N+](=O)[O-])cc1)N1CCN(S(=O)(=O)c2ccccc2)CC1,.,/,.,.,.,.,/,/,/,/,/,/,/,
CC(=O)Nc1ccc2nc3c(=O)[nH]c(=O)[nH]c3nc2c1,28µM,28µM,8.9µM,28µM,/,/,12,2.4,17,38,3.8µM,.,1.4µM,
NC1=NC(=O)/C(=C/c2ccc(-c3ccc(S(N)(=O)=O)cc3)o2)S1,79.4µM,?,44.7µM,?,22.4µM,35.5µM,33.6,21.2,53.6,/,19.2µM,.,10.8µM,
CCN(CC)C(=O)N1CCN(/[N+]([O-])=N/Oc2ccc([N+](=O)[O-])cc2[N+](=O)[O-])CC1,.,/,?,?,/,/,/,/,/,/,/,/,/,
NC1=C(Cl)C(=O)c2ccccc2C1=O,.,/,.,?,.,.,/,/,/,/,/,/,/,
OC(CBr)C[n+]1cc(Br)cc2ccccc21 (stereo unspecified),.,/,.,.,/,/,/,/,/,/,/,/,/,
O=C(Nc1ccc2c(c1)nc1n2CCOC1)c1ccco1,.,.,.,.,.,.,/,/,/,/,/,/,/,
CCCCn1c(C)cc2c(c1=O)C1O[C@](c3ccsc3)(Cc3cc(OC)c(OC)cc31)O2,/,.[22.9 µM],/,/,/,/,/,/,/,/,/,/,/,
O=C1c2cccc3cc([N+](=O)[O-])cc(c23)C(=O)N1CCN1CCCC1,79µM,14µM,20µM,14µM,.,.[11.6 µM],19,/,/,11,/,/,/,
COc1oc(=O)c2cc(N)ccc2c1Cl,.,/,/,/,/,/,/,/,/,/,/,/,/,
O=C(O)c1cccc(-n2cccc2/C=C/[N+](=O)[O-])c1,14.1µM,3.55µM,?,?,2.82µM,20µM,15,/,5.36,42.6,17.1µM,.,19.2µM,TbPGK inh=20.6µM
N#CNC(=O)c1ccc(-n2cccc2/C=C2\NC(=O)N(CC(=O)Nc3cccc(F)c3)C2=O)cc1,/,/,/,/,/,/,30,13,43,34,11µM,9.6µM,4.8µM,
O=C1CC(=O)N(Cc2ccco2)C(=O)N1,8.91µM,8.91µM,3.16µM,28.2µM,3.55µM,25.1µM,3.36,/,5.36,23.9,7.64µM,.,4.29µM,TbPGK inh=0.919µM
N#CNC(=O)c1ccc(-n2cccc2/C=C2\NC(=O)N(CC(=O)Nc3ccc(Cl)cc3)C2=O)cc1,/,/,/,/,/,/,6.7,4.7,?,24,4.3µM,?,0.96µM,
O=C(O)c1ccc(N/N=C/C=C/c2ccc([N+](=O)[O-])o2)cc1,79µM,3.2µM,8.9µM,?,22µM,?,38,/,27,/,19µM,?,17µM,TbPGK inh=16µM
Cc1ccc(S(=O)(=O)N2CCCCC2)cc1NC(=O)Cn1cnnn1,.,.,.,.,.,.,/,/,/,/,/,/,/,
CC1=NN(c2ccccc2)C(=O)C1/C=C1\NC(=S)NC1=O (stereo unspecified),25µM,.,?,79µM,3.2µM,28µM,47,7.5,24,/,8.6µM,.,17µM,
